PLCb3 inh – PLC-beta3 (human) inhibition, primary screen | Q01970 | Purified PLC-beta3, fluorogenic substrate, fluorescence | inhibition, % at 12.2 µM | 370,000 tested, 0.18% active; in the data active = inhibition above about 11%;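 also: 0% = median of compound wells on plate and 100% = full blocker control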
Target sequence (Q01970 whole entry, looked up): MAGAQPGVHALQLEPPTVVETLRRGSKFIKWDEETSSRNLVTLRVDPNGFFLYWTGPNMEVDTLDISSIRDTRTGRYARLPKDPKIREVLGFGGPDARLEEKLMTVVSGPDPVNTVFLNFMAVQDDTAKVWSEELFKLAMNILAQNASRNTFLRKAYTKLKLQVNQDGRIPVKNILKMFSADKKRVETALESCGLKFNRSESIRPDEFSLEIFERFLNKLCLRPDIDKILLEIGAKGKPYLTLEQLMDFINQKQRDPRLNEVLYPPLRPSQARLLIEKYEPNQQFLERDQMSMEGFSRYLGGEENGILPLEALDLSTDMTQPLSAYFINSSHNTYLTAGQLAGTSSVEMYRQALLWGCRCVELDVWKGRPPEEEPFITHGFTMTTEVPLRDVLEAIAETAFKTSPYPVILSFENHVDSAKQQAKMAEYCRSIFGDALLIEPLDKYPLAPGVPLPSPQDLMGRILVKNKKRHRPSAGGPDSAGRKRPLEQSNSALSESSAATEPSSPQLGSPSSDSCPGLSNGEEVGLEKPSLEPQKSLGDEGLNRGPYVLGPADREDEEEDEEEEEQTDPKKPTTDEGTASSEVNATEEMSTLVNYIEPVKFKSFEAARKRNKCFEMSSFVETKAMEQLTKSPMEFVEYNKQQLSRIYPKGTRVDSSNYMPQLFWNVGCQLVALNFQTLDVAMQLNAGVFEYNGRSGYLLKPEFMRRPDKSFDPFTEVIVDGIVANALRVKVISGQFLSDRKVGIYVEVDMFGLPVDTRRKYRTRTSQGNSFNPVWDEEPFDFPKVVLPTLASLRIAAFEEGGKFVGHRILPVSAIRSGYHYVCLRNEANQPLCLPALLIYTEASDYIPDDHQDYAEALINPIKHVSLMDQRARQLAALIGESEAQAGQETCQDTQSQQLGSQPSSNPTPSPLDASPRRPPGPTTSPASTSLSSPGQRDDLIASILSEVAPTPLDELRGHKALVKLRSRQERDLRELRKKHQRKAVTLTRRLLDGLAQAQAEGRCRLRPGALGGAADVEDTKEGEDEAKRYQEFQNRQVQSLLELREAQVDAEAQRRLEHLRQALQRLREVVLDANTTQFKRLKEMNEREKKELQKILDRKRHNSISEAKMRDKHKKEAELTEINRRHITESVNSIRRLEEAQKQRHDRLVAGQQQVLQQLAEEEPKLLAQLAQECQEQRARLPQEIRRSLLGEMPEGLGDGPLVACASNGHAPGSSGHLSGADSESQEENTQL
ADAM10 inh – inhibitors of human ADAM10 | O14672 | recombinant ADAM10, EDANS/DABCYL FRET peptide cleavage, 3 h | inhibition, % at 7 µM | 370,000 tested, 0.62% active | AID 720582;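 active = inhibition above a per-campaign cutoff equal to the mean of compounds falling between control-based bounds plus 3 SD, cut at about 20% in these data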;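 also: 0% = DMSO wells while the 100% control is not disclosed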
proKLK7 act – activates the human kallikrein-7 zymogen | 370,000 tested, 0.9% active | purified proKLK7, EDANS-DABCYL substrate fluorescence; 100% is mature enzyme control, 0% vehicle | P49862 | activation, % at 7 µM | AID 652039;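 active = activation above the mean of all tested compounds plus 3 SD, computed per campaign excluding outliers beyond control limits, cut at about 13% in these data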
ADAM17 inh – ADAM17 inhibition, QFRET primary screen. P78536. inhibition, % at 6.95 µM. recombinant ADAM17, EDANS/DABCYL FRET peptide cleavage. 370,000 tested, 0.83% active;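 active = inhibition above the mean of compounds lying between control limits plus 3 SD, set per campaign, cut at about 8.5% in these data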;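 also: 0% = DMSO-only wells as the low control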
PLCg1 inh – inhibitors of human phospholipase C gamma1; P19174; purified PLC-gamma1, fluorogenic substrate, fluorescence; 370,000 tested, 0.84% active; inhibition, % at 12.2 µM; in the data active = inhibition above about 9.5%
ADAM10 counter – counter-screen for ADAM17 exosite inhibitors: inhibitors of human ADAM10; shares compounds with ADAM17 inh; recombinant ADAM10, EDANS/DABCYL FRET peptide cleavage, 3 h; inhibition, % at 6.95 µM; 2,900 tested, 47% active; AID 743256;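 active = mean inhibition over the triplicate runs exceeds the activity threshold set in the earlier primary screen, cut at about 20% in these data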;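 also: 0% = DMSO wells and 100% = marimastat wells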
ADAM17 confirm – human ADAM17 inhibition, confirmation | recombinant ADAM17, EDANS/DABCYL QFRET peptide cleavage | shares compounds with ADAM17 inh | 2,900 tested, 65% active | inhibition, % at 6.95 µM;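 active = mean inhibition across replicates above the hit cutoff set in the primary screen, cut at about 8.5% in these data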;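 also: 0% = DMSO wells and 100% = marimastat wells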
Active calls of the source: *; . = no result shown. Most compounds without a hit are left out; they make up all but 2.9% or so of the library.

SMILES | PLCb3 inh | ADAM10 inh | proKLK7 act | ADAM17 inh | PLCg1 inh | ADAM10 counter | ADAM17 confirm
C1=CC2CC1CC2CN1CCN(Cc2ccccc2)CC1 (stereo not given) | 0.9 | -1.2 | 0.4 | -5.6 | 1.5 | . | .
Cc1ccc(NC(=O)N(Cc2cc3cc(C)cc(C)c3[nH]c2=O)CC2COCCO2)cc1 (stereo not given) | 2.0 | 3.5 | 0.9 | -3.3 | 4.3 | . | .
O=C(N/N=C/c1cccs1)c1cnccn1 | -1.1 | 2.2 | 0.1 | 3.9 | 2.0 | . | .
C=C(C)/C=C1/CN(Cc2ccc3c(c2)OCO3)C(=N)N1C(=O)OCc1ccccc1 | -6.2 | 1.2 | 0.3 | 1.5 | -0.3 | . | .
CC(=O)Oc1ccc([N+](=O)[O-])cc1N1C(=O)c2ccccc2C1=O | 12.0* | 6.5 | -1.1 | 9.8* | 12.1* | 22.9* | 13.5*
COC(=O)c1cc(-c2ccc(F)cc2OCc2ccccc2)c(=O)n2c1CCC2 | 0.1 | 2.2 | 0.3 | -1.7 | 7.4 | . | .
Cc1cccc(C)c1N=Nc1c(C)cc(O)cc1C | 0.4 | 19.0 | 0.3 | 9.9* | 6.2 | 45.2* | 20.1*
Cc1cc(C(=O)CCC(=O)N(C)CC(=O)Nc2ccccc2Br)c(C)s1 | -0.6 | 5.8 | 0.4 | 11.1* | 5.1 | -9.8 | -1.5
O=C(NC1CCCCCCC1)c1c(O)c2ccccc2[nH]c1=O | 2.9 | 3.4 | -0.1 | 9.4* | 7.5 | -5.5 | 1.4
Cc1ccc(Cl)c(NC(=O)COC(=O)CNS(=O)(=O)/C=C/c2ccccc2)c1Cl | 7.4 | 7.0 | -0.2 | 9.1* | 6.4 | -4.4 | 1.7
CCOC(=O)Cc1csc(NC(=O)c2cc(C)c(C)s2)n1 | -14.3 | -9.8 | -0.3 | 10.7* | -0.8 | 5.2 | 8.9*
CC(C)(c1ccccc1)c1ccc(OCCn2cnc3ccccc3c2=O)cc1 | -0.2 | 15.8 | -0.1 | 9.6* | 0.7 | 27.5* | 14.7*
O=C(Nc1ccc2c(c1)OCO2)OC1CCC12CCCCC2 (stereo not given) | 1.1 | 7.2 | 0.2 | 4.2 | 0.9 | . | .
CC(=O)c1cccc(Nc2ccc(C#N)cc2)c1 | -7.0 | 2.3 | -0.4 | 2.1 | -2.6 | . | .
Cc1cc(Oc2ccccc2)nc(SCC(=O)Nc2ccc(Cl)c(Cl)c2)n1 | -2.3 | 18.9 | -0.1 | 13.5* | 5.0 | 17.0 | 11.9*
Cc1ccc(OCCC(=O)OCC(=O)NC(=O)NC2CCCCC2)cc1 | -10.4 | -11.1 | 0.3 | 9.0* | 0.5 | 30.2* | 14.2*
Cc1ccc(C2(CCNS(=O)(=O)c3ccc(C)cc3)CCOC(C(C)C)C2)cc1 (stereo not given) | -4.8 | 16.9 | 0.0 | 10.5* | 6.8 | 28.5* | 15.9*
COc1cc(-n2c(C)nc3cc(C(=O)N4CCCN(C(C)=O)CC4)ccc32)cc(OC)c1OC | -4.8 | -16.1 | -0.1 | 0.2 | -4.2 | . | .
COC(=O)c1cc(-c2cccc(C#N)c2)c(=O)n2c1CCC2 | -7.3 | -45.4 | 0.1 | -17.9 | -2.3 | . | .
CCOC(=O)CC[C@@H]1CC[C@]2(CCCN(C(=O)c3ccccc3)C2)O1 | -0.2 | 0.6 | -0.1 | -0.7 | -1.7 | . | .
CC(C)(C)c1nc(NC(=O)Nc2ccccc2)sc1Br | 1.9 | 19.6 | -0.2 | 10.7* | 4.2 | 35.0* | 21.1*
O=C(COC(=O)/C=C/c1ccc(Cl)cc1)NC(=O)NCc1ccccc1 | -5.1 | -6.2 | 0.1 | 9.9* | 9.0 | 26.1* | 15.1*
C=CCC[C@@H](Cc1ccc(F)cc1)C(=O)OC[C@H](C)NC(=O)[C@@H](CC=C)CC(=O)N(CCO)Cc1ccccc1 | 5.7 | 19.1 | -0.3 | 9.8* | 4.4 | 6.4 | 7.2
COc1ccccc1Cc1c(C2CCCCC2)nc2cc(C)c(Br)c(C)n12 | -2.4 | -7.2 | 1.1 | -2.6 | -0.8 | . | .
Cc1ccc(COc2ccc(Br)cc2/C=N/O)cc1 | -3.1 | 16.6 | 0.1 | 8.8* | -4.0 | 34.0* | 16.7*
SMILES | PLCb3 inh | ADAM10 inh | proKLK7 act | ADAM17 inh | PLCg1 inh | ADAM10 counter | ADAM17 confirm
COc1ccc(OC)c(NC(=O)C2(C)CCN2C(=O)C2(c3ccccc3)CCCC2)c1 (stereo not given) | 4.3 | 2.4 | 0.2 | 0.6 | 2.9 | . | .
COc1ccc(N2CCCN(CC(=O)Nc3ccc(Cl)cc3)CC2)cc1 | -2.6 | -2.2 | 0.6 | 1.3 | -1.2 | . | .
COC(=O)[C@]12CCCCC=C1N(CCc1ccc(OC)c(OC)c1)C(=O)[C@H](CC(=O)NCc1cccc(C(F)(F)F)c1)C2 | 3.4 | 13.0 | 1.0 | 8.8* | 3.4 | 24.2* | 14.9*
CCCCC#CC(CC)NCc1ccc(OC)cc1OC (stereo not given) | 5.1 | 5.6 | . | 1.3 | 2.9 | . | .
Cc1nc(N2CCN(C)CC2)c2c(C)c(C(=O)Nc3ccc(C)c(F)c3)sc2n1 | -19.1 | 13.2 | 0.2 | 8.8* | -5.2 | 7.2 | 8.8*
CCn1c(SCC(=O)Nc2ncc(C(F)(F)F)cc2Cl)nnc1-c1cccc(C)c1 | 4.8 | 3.6 | 0.3 | 10.0* | 6.7 | 1.4 | 1.9
CC(=O)NC12CC3CC(C1)CC(C(=O)Nc1nc4ccc(F)cc4s1)(C3)C2 | -8.6 | -3.8 | -0.8 | 8.6* | -0.8 | -1.6 | 1.7
CC(C)(C)c1ccc(-c2nnc(SCC3CCCCO3)n2-c2ccc(Cl)cc2)cc1 (stereo not given) | 2.7 | -1.0 | 0.9 | 0.4 | 1.1 | . | .
COc1ccc(NS(=O)(=O)c2ccc3nc(COc4ccc(Cl)c(C)c4)[nH]c3c2)cc1 | 3.0 | 19.1 | 1.2 | 12.8* | 1.6 | 26.7* | 18.6*
Cc1cccc(N(CC(=O)NC2CC3CCC2C3)S(=O)(=O)c2ccccc2)c1 (stereo not given) | -0.9 | 12.0 | 0.4 | 5.1 | 3.6 | . | .
COc1ccc2nc(NC(=S)N(C)C)sc2c1 | 9.3 | 6.2 | -0.2 | 12.9* | 15.5* | -10.1 | 0.7
O=C(Cc1ccccc1Cl)Nc1ccc(S(=O)(=O)Nc2nccs2)cc1 | -8.1 | 3.2 | 0.0 | -3.7 | 0.5 | . | .
COc1ccc(Cn2c(SC)nc3ccccc32)cc1[N+](=O)[O-] | 1.0 | 15.7 | 0.4 | 8.7* | 4.0 | 9.8 | 1.8
Cc1cc(NC(=O)COC(=O)c2cccc(S(=O)(=O)N3CCOCC3)c2)no1 | 4.4 | 2.3 | 0.2 | -1.5 | 4.4 | . | .
COC(=O)[C@]12CCCCC=C1N(Cc1ccccc1)C(=O)[C@H](CC(=O)NCc1cccc3ccccc13)C2 | 3.7 | 4.2 | 0.5 | 5.2 | -0.1 | . | .
Cc1cnc(C(=O)OC(C)C(=O)Nc2ccc3c(c2)OCCO3)cn1 (stereo not given) | 0.1 | 7.8 | 0.4 | 9.9* | 3.8 | 5.0 | 14.5*
O=C(NCc1cccc(C(F)(F)F)c1)c1cccc(S(=O)(=O)NCc2ccccc2)c1 | -0.8 | 18.0 | -0.3 | 12.0* | 4.9 | 24.2* | 11.2*
CC1CCCN(Cc2c(O)ccc3c(=O)c(-c4ccc(Cl)cc4)coc23)C1 (stereo not given) | -368.2 | -201.9 | -0.8 | -91.8 | -227.1 | . | .
O=C(NCCc1c[nH]c2ccccc12)c1ccc2c(c1)ncn2C1CCCCC1 | 0.5 | -0.9 | 0.1 | 2.7 | -1.4 | . | .
